Data: PubChem BioAssay
Active and inactive are the calls of the source.

Legend:
[1] = binders of probe aFSTL3 on microarray, primary screen, stem cell growth factor project, biochemical, small-molecule microarray, fluorescence 635/667 (AID 1064); settings: higher = more signal;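 also: measures binding of the biotinylated anti-FSTL3 antibody to printed compounds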
[2] = binders from COS7 lysate, DM2A8 probe, primary screen, torsin A project, cell lysate, small-molecule microarray, fluorescence 635/667 (AID 1065); settings: higher = more signal, COS7 lysate expressing mutant human TOR1A
[3] = binders of probe aFGF2 on microarray, primary screen, stem cell growth factor project, biochemical, small-molecule microarray, fluorescence 635/667 (AID 1067); settings: higher = more signal;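 also: measures binding of biotinylated aFGF2 protein to printed compounds on slides; z-score merges feature fluorescence and signal-to-noise across triplicate slides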
[4] = binders of probe aFGF10 on microarray, primary screen, stem cell growth factor project, biochemical, small-molecule microarray, fluorescence 635/667 (AID 1071); settings: higher = more signal;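 also: score merges 667 nm spot intensity and signal to noise from triplicate slides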
[5] = target: Neurogenic locus notch homolog protein 2 (Homo sapiens) (UniProt Q04721); assay: Notch2 binders on small-molecule microarrays, primary screen, biochemical, small-molecule microarray, 635 nm fluorescence, stem cell growth factors (AID 1073); settings: Notch2 binding, higher = more signal
Chain of Neurogenic locus notch homolog protein 2 (Homo sapiens) (Q04721 whole entry, looked up, canonical isoform): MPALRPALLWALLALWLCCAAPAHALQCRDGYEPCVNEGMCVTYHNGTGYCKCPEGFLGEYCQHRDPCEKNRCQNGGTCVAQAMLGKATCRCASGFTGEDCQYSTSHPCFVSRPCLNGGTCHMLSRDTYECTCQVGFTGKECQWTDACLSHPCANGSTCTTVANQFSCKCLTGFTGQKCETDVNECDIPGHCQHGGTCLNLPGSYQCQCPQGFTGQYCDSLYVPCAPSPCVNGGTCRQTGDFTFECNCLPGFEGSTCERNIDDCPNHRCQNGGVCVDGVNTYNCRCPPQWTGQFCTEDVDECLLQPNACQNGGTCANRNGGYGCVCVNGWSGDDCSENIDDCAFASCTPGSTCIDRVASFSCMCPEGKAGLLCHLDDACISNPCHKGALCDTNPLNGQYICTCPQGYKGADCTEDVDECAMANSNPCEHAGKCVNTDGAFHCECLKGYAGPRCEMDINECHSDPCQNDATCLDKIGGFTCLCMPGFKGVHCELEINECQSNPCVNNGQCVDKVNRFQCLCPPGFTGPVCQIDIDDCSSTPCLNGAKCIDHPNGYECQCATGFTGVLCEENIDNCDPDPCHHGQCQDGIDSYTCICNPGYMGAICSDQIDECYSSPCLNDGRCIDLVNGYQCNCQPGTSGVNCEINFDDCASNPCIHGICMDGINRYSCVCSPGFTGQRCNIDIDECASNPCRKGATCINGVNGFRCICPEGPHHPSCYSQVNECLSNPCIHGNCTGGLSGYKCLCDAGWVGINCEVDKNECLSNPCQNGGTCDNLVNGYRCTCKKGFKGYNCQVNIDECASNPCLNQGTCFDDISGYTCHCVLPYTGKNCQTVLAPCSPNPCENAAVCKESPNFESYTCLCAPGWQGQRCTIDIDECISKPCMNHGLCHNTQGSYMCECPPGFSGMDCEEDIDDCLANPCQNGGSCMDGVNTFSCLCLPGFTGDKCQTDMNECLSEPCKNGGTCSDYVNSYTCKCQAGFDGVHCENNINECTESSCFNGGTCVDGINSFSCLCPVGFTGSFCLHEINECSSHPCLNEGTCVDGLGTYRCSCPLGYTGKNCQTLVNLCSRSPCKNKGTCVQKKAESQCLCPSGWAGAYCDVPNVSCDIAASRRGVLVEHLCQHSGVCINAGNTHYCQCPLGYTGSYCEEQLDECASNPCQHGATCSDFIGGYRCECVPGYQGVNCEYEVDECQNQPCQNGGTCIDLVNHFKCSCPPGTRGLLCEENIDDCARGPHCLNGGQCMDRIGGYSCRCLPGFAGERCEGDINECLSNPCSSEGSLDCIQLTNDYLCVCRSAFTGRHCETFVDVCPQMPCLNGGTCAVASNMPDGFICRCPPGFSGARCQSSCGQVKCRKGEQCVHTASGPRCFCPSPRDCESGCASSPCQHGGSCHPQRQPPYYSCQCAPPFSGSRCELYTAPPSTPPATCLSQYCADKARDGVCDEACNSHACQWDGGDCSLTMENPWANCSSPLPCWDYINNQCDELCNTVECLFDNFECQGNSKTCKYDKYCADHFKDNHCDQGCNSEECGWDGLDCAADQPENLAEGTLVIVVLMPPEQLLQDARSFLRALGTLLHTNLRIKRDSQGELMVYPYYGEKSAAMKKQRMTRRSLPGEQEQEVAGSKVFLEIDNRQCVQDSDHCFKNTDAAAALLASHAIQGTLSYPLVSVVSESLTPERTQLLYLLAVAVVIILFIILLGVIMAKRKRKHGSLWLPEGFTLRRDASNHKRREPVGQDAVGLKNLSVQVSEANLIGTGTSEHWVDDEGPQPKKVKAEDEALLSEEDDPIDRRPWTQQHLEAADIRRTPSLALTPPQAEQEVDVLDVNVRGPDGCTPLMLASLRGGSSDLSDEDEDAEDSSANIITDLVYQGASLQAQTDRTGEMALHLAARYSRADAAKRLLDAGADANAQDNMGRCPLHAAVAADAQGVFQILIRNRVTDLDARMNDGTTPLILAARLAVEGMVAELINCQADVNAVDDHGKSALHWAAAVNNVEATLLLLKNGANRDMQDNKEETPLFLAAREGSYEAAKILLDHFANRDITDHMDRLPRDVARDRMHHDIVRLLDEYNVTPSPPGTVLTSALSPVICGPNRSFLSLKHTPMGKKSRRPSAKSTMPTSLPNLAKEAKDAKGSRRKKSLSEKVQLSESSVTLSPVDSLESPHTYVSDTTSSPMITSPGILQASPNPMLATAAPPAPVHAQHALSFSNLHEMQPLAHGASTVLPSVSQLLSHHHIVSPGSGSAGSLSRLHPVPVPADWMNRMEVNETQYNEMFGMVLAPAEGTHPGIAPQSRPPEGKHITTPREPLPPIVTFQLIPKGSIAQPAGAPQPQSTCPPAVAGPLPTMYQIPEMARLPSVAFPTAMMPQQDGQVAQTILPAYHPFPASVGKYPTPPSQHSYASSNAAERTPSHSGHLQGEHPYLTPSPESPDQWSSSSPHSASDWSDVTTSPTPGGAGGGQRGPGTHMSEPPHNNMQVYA

[6] = target: Pro-neuregulin-1, membrane-bound isoform (Homo sapiens) (UniProt Q02297); assay: NRG1 binders on small-molecule microarrays, primary screen, psychiatric disease protein project, biochemical, small-molecule microarray, fluorescence 635/667 (AID 1075); settings: NRG1 binding, 635 nm fluorescence, higher = more signal;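 also: score combines 667 nm spot fluorescence with signal to noise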
Chain of Pro-neuregulin-1, membrane-bound isoform (Homo sapiens) (Q02297 whole entry, looked up, the tested form may be a part, canonical isoform): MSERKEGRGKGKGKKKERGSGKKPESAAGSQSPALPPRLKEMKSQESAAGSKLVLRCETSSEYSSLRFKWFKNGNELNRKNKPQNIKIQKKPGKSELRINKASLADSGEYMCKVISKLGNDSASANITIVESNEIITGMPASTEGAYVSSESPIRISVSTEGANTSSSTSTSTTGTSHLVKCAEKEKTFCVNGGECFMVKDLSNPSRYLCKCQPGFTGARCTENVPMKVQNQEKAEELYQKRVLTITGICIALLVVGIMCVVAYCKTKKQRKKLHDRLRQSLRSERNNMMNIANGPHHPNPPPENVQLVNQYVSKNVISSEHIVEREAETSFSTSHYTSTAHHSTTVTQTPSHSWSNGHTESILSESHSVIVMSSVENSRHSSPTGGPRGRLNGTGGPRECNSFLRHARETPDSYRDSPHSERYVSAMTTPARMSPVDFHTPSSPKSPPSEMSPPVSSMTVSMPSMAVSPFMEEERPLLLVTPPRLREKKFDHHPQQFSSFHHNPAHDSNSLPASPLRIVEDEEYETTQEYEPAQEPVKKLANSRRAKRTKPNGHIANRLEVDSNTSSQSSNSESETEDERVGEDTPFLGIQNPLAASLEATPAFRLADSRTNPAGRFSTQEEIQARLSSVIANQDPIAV

[7] = system: Neuregulin-1 EGF-like domain; assay: binders of neuregulin-1 EGF-like domain, primary screen, biochemical, small-molecule microarray, 635 nm fluorescence (AID 1081); settings: small-molecule microarray binding, higher = more signal;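 also: binding of the protein to compounds printed on small-molecule microarray slides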
[8] = FRG1 promoter luciferase signal modulators, primary screen, FRG1 inhibition for FSHD, cell-based, C2C12 myotubes, firefly/Renilla luciferase, luminescence (AID 1084); settings: higher = more signal, called active from +8 up or from −8 down
[9] = binders of probe aFST on microarray, primary screen, stem cell growth factor project, biochemical, small-molecule microarray, fluorescence 635/667 (AID 1086); settings: higher = more signal;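 also: score merges 667 nm fluorescence with signal-to-noise of each printed compound spot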
[10] = binders of probe aHhip on microarray, primary screen, stem cell growth factor project, biochemical, small-molecule microarray, fluorescence 635/667 (AID 1087); settings: higher = more signal;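 also: score merges spot fluorescence at 667nm with spot signal to noise ratio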

Row | SMILES | composite z-score [1] | composite z-score [2] | composite z-score [3] | composite z-score [4] | composite z-score [5] | composite z-score [6] | composite z-score [7] | z-score [8] | composite z-score [9] | composite z-score [10]
1 | [N-]=[N+]=NCc1ccccc1C[C@]1(C(=O)NCC(O)CO)N=C(c2ccc(OCCCO)cc2)O[C@H]1c1ccccc1N=[N+]=[N-] (stereo not given in full) | 1.55 | 0.459 | -0.01 | 0.77 | 0.814 | 1.17 | 0.731 | -0.5 (inactive) | 0.575 | -0.194
2 | CCCCC=C[C@@H](NC(=O)c1cccs1)c1ccccc1 | 0.144 | 0.583 | 0.121 | 0.308 | 1.1 | 0.736 | 0.858 | -3.42 (inactive) | 0.409 | 0.913
3 | COc1ccc(C#Cc2ccc3c(c2)[C@]2(C(=O)N3)[C@H](C(=O)NC[C@H](O)c3ccccc3)[C@H]3C(=O)O[C@H](c4ccccc4)[C@H](c4ccccc4)N3[C@@H]2c2ccc(OCCO)cc2)cc1 | -0.547 | 0.637 | -0.0005 | 0.6 | 0.975 | 1.07 | 1.19 | 0.943 (inactive) | 0.0324 | -0.32
4 | Cc1cc(C)c(C(O)C2C=CC3C(=O)N(c4ccccc4)C(=O)C3N2Nc2ccc(C#N)cc2)c(C)c1 (stereo not given) | 0.624 | 0.36 | 0.111 | 0.783 | 1.58 | 1.74 | 1.15 | -1.08 (inactive) | 1.73 | 0.167
5 | O=C1O[C@H](c2ccccc2)[C@H](c2ccccc2)N2[C@H]1[C@@H](C(=O)O)[C@]1(C(=O)Nc3ccc(C#CC4=CCCCC4)cc31)[C@H]2c1ccc(OCCO)cc1 | -0.0152 | 0.651 | -0.0438 | 1.09 | 1.44 | 1.77 | 1.34 | 0.448 (inactive) | 1.03 | -0.0672
6 | [N-]=[N+]=NCc1ccccc1C[C@@]1(C(=O)NCC(O)CO)N=C(c2ccc(OCCCO)cc2)O[C@@H]1c1ccccc1CN=[N+]=[N-] (stereo not given in full) | 0.178 | -0.342 | 0.0587 | 0.939 | 1.43 | 1.34 | 1.21 | -0.429 (inactive) | 0.704 | -0.115
7 | CCCNC(=O)[C@@]1(c2ccc([N+](=O)[O-])cc2)CC(=O)N(CC23CC4CC(CC(C4)C2)C3)[C@@H]1c1ccc(CO)cc1 | -0.271 | 0.515 | 0.0422 | 0.303 | 0.143 | 0.582 | 0.791 | -1.75 (inactive) | 1.13 | 0.358
8 | C=CCOC(=O)[C@H]1[C@@H]2C(=O)O[C@@H](c3ccccc3)[C@@H](c3ccccc3)N2[C@@H](c2ccc(OCCOC(=O)[C@@H]3C[C@@H]4C(=O)NCC(=O)N4[C@@H]3c3ccc(O)cc3)cc2)[C@]12C(=O)Nc1ccccc12 | -0.214 | 0.454 | -0.0296 | 0.515 | -0.111 | -0.373 | 1.26 | -1.27 (inactive) | -0.112 | -0.0237
9 | Cc1ccc(S[C@]2(C(=O)NC3CC3)CC(=O)N(C3CCCCC3)[C@@H]2c2ccc(CO)cc2I)cc1 | -0.208 | 0.298 | -0.0328 | 0.48 | 1.03 | 1.29 | 1.31 | -4.48 (inactive) | 0.431 | 0.118
10 | COCCOC(=O)N1C(=O)[C@@]2(c3ccccc31)[C@H](C(=O)Nc1nc3ccccc3s1)[C@H]1C(=O)O[C@H](c3ccccc3)[C@H](c3ccccc3)N1[C@@H]2c1ccc(OCCO)cc1 | 0.001 | 0.686 | -0.0426 | 0.738 | 0.907 | 0.897 | 1.18 | 2.77 (inactive) | 0.381 | -0.117
11 | N#Cc1ccc(NN2C(C(O)c3ccc([N+](=O)[O-])cc3)C=CC3C(=O)N(c4ccccc4)C(=O)C32)cc1 (stereo not given) | 0.298 | -0.0479 | 0.11 | 0.921 | 1.59 | 1.66 | 1.35 | 0.536 (inactive) | 0.899 | -0.287
12 | COCC(=C=CC[C@@H](O)c1ccc(CO)o1)CCO | -0.403 | -0.196 | -0.188 | 0.502 | -0.235 | 0.178 | -0.149 | -1.71 (inactive) | -0.0032 | 0.011
13 | O=C(CS)NCCCCCCNC(=O)[C@H]1C[C@H]2C(=O)NCC(=O)N2[C@H]1c1ccc(O)cc1 | 0.249 | -0.465 | -0.137 | 0.263 | -0.355 | 1.22 | 1.32 | -0.348 (inactive) | -0.346 | 0.0201
14 | O=C1O[C@H](c2ccccc2)[C@H](c2ccccc2)N2[C@H]1[C@@H](C(=O)Nc1nc3ccccc3s1)[C@]1(C(=O)Nc3ccccc31)[C@H]2c1ccc(O)cc1 | -0.423 | 0.108 | -0.0516 | 0.405 | 1.13 | 1.43 | 1.25 | 0.678 (inactive) | 0.521 | -0.149
15 | CCOC(=O)C1=CC[C@@H](c2ccccc2Cl)N(S(=O)(=O)c2ccc(C)cc2)C1 | 0.091 | -0.507 | 0.102 | 0.435 | 1.3 | 1.31 | 0.828 | -3 (inactive) | 0.802 | 0.0373
16 | CC(C)C(O)C1C=CC2C(=O)N(c3ccccc3)C(=O)C2N1Nc1ccc(C#N)cc1 (stereo not given) | 0.946 | 0.303 | 0.238 | 1.07 | 1.7 | 1.72 | 1.23 | 0.596 (inactive) | 1.49 | -0.168
17 | COc1cc(C(O)C2C=CC3C(=O)N(c4ccccc4)C(=O)C3N2Nc2ccc(C#N)cc2)cc(OC)c1OC (stereo not given) | 0.606 | 0.226 | 0.179 | 1.14 | 1.67 | 2.18 | 1.41 | 0.209 (inactive) | 1.77 | 0.295
18 | COc1ccc(C#Cc2ccc3c(c2)[C@]2(C(=O)N3)[C@H](c3ccc(O)cc3)N3[C@H](c4ccccc4)[C@H](c4ccccc4)OC(=O)[C@H]3[C@@H]2C(=O)NC[C@H](O)c2ccccc2)cc1 | -0.127 | 0.0172 | -0.0599 | 0.776 | 0.757 | 0.563 | 1.15 | 0.72 (inactive) | 0.317 | -0.288
19 | O=c1oc(-c2ccccc2)nc2cc(Br)ccc12 | -0.0862 | 0.0961 | -0.103 | 0.298 | 0.325 | -0.0187 | 0.52 | -0.409 (inactive) | 0.127 | -0.287
20 | [N-]=[N+]=NCc1ccccc1[C@@H]1OC(c2ccc(OCCCO)cc2)=N[C@]1(Cc1ccccc1)C(=O)N1CCCCC1 | 0.49 | 1.1 | 0.0703 | 1.05 | 1.5 | 1.18 | 1.12 | -1.03 (inactive) | 1.49 | 0.212
21 | C=CCC(OC(C)=O)[C@@H]1[C@@H](N(Cc2ccc(-c3cccc(C(F)(F)F)c3)o2)C(=O)c2ccc(C)cc2)c2cc(OCCCO)ccc2N1C(=O)c1ccc(-c2ccccc2)cc1 (stereo not given in full) | -0.322 | -0.179 | -0.129 | 0.265 | 0.0105 | -0.416 | -0.515 | 0.887 (inactive) | 0.137 | -0.214
22 | COC(=O)[C@@]1(Cc2ccc(OC)cc2)[C@H]2c3cc(C(=O)N4CCCC4)n(CCc4c[nH]c5cc(F)ccc45)c3C[C@H]2CN1C(=O)c1ccccc1 | 0.785 | 0.209 | 0.0181 | 0.71 | 1.76 | 2.12 | 1.18 | -0.87 (inactive) | 2.35 | 0.28
23 | O=C1OCC=C[C@H]2OC34C=CCN(c5ccc6ccccc6c5)C(=O)[C@H]3N(CCCO)C(=O)[C@@H]4[C@@H]12 (stereo not given in full) | 0.714 | -2.17 | -0.102 | -0.657 | -0.894 | -0.0772 | 1.59 | 0.389 (inactive) | -0.234 | 0.0515
24 | COCC(=C=CC[C@H](O)c1ccc(OCCO)cc1)C[C@H](O)c1cc(Cl)cc(Cl)c1O | -0.327 | 0.95 | -0.0125 | 0.754 | 0.623 | 0.458 | 1.16 | -3.67 (inactive) | 0.582 | 0.0505
25 | COC(=O)[C@@]1(Cc2ccccc2)[C@H]2c3cc(C(=O)N4CCCC4)n(C)c3C[C@H]2CN1C(=O)c1ccccc1 | 0.483 | -0.207 | 0.107 | -0.0646 | 1.67 | 1.51 | 1.25 | 0.121 (inactive) | 0.882 | 1.72
26 | COc1ccc(C(O)C2C=CC3C(=O)N(C)C(=O)C3N2Nc2ccccc2)cc1OCc1ccccc1 (stereo not given) | 0.008 | 0.174 | 0.0258 | 0.386 | 1.28 | 1.94 | 1.31 | -1.1 (inactive) | 0.346 | 0.208
27 | COCCOC(=O)N1C(=O)[C@@]2(c3cc(C#CC4=CCCCC4)ccc31)[C@H](C(=O)N1CCc3cc(OC)c(OC)cc3C1)[C@H]1C(=O)O[C@H](c3ccccc3)[C@H](c3ccccc3)N1[C@@H]2c1ccccc1OCCO | 0.243 | 0.0781 | -0.0867 | -0.205 | 0.138 | -0.442 | 1.06 | 0.801 (inactive) | 0.186 | -0.0645
